From PubChem BioAssay (EPA / NIEHS)
Activity calls are given as the source filed them. The calls were made as follows: active = hit-call score of the fitted dose curve at least 0.9, where 1 is the maximum; inactive = score below 0.9.

Experiments:
Settings in all cases: primary human HUVEC with PBMC; actives raise or lower the signal
[1] = read-out: Macrophage colony-stimulating factor (MCSF), CSF1 (gene 1435); experiment: BSK_LPS_MCSF: BioMAP Diversity Plus: LPS Assay for Macrophage colony-stimulating factor (MCSF) Biomarker Activity (AID 2283083)
Procedure, shortened: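 Bidirectional fitting against DMSO was applied to M-CSF levels read by ELISA at 24 h post-dose. The system pairs human umbilical vein endothelium with peripheral blood mononuclear cells; parallel SRB staining tracked cytotoxicity.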

[2] = read-out: Tissue Factor, F3 (gene 2152); experiment: BSK_LPS_TissueFactor: BioMAP Diversity Plus: LPS Assay for Tissue Factor Biomarker Activity (AID 2283084)
Procedure, shortened: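 Compound was added to an endothelial cell/PBMC co-culture, and after 24 h tissue factor (CD142) was read by ELISA. Gain or loss of signal was fitted against a DMSO baseline, and parallel SRB staining (560 nm) tracked overt cytotoxicity.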

[3] = read-out: Tumor necrosis factor (Homo sapiens) (UniProt P01375); experiment: BSK_LPS_TNFa: BioMAP Diversity Plus: LPS Assay for Tumour Necrosis Factor alpha (TNFa) Biomarker Activity (AID 2283085);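 as to AC50: TNFa protein level quantified by ELISA in the co-culture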
Procedure, shortened: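 HUVEC/PBMC co-culture, LPS-stimulated; 24 h post-dose; TNFa by ELISA; gain or loss of signal fitted bidirectionally vs DMSO baseline.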

[4] = read-out: Vascular cell adhesion molecule 1 (VCAM1), VCAM1 (gene 7412); experiment: BSK_LPS_VCAM1: BioMAP Diversity Plus: LPS Assay for Vascular cell adhesion molecule 1 (VCAM1) Biomarker Activity (AID 2283086)
Procedure, shortened: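 ELISA read-out of VCAM-1 at 24 h post-dosing in an LPS-driven HUVEC/PBMC primary human co-culture; gain or loss of signal fitted bidirectionally against DMSO baseline. Cytotoxicity tracked in parallel cultures by SRB total-protein staining.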

CD38, CD38 (gene 952) = experiment: BSK_SAg_CD38: BioMAP Diversity Plus: SAg Assay for CD38 Biomarker Activity (AID 2283087)
Procedure, shortened: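 Measures CD38 on a human endothelial/PBMC co-culture driven by SEB and TSST-1, 24 h after compound exposure, using ELISA with fluorescence detection; DMSO defines baseline for bidirectional curve fitting.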

CD69, CD69 (gene 969) = experiment: BSK_SAg_CD69: BioMAP Diversity Plus: SAg Assay for CD69 Biomarker Activity (AID 2283089);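 as to AC50: cell surface CD69 protein quantified by ELISA with fluorescence detection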
Procedure, shortened: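 Values derive from bidirectional fitting relative to DMSO vehicle. Cells: umbilical vein endothelium plus peripheral blood mononuclear cells, treated 24 h before fluorescent ELISA for CD69.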

[5] = read-out: Monocyte Chemoattractant Protein-1 (MCP1), CCL2 (gene 6347); experiment: BSK_SAg_MCP1: BioMAP Diversity Plus: SAg Assay for Monocyte Chemoattractant Protein-1 (MCP1) Biomarker Activity (AID 2283090)
Procedure, shortened: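 Values derive from bidirectional fitting of ELISA-measured MCP1 against DMSO controls. Readings were taken 24 h after dosing human vascular endothelial cells co-cultured with peripheral blood mononuclear cells under superantigen stimulation.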

[6] = read-out: E-selectin (Homo sapiens) (UniProt P16581); experiment: BSK_SAg_Eselectin: BioMAP Diversity Plus: SAg Assay for Eselectin Biomarker Activity (AID 2283091)
Procedure, shortened: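 Cell-surface E-selectin is read by ELISA at 24 h in the SAg co-culture of HUVEC and PBMC. Curves are fitted in both directions relative to DMSO. Parallel SRB total-protein staining tracks overt toxicity.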

[7] = read-out: Monokine induced gamma interferon (MIG), CXCL9 (gene 4283); experiment: BSK_SAg_MIG: BioMAP Diversity Plus: SAg Assay for Monokine induced gamma interferon (MIG) Biomarker Activity (AID 2283092)
Procedure, shortened: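 Values reflect bidirectional fitting of ELISA-measured MIG against DMSO vehicle, taken 24 h after dosing of a co-culture of human umbilical vein endothelial cells and peripheral blood mononuclear cells.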

CD40, CD40 (gene 958) = experiment: BSK_SAg_CD40: BioMAP Diversity Plus: SAg Assay for CD40 Biomarker Activity (AID 2283088)
Procedure, shortened: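 CD40 is measured by fluorescence ELISA in an endothelial/PBMC primary human co-culture at 24 h post-dose. Fitting is bidirectional, DMSO baseline. Parallel SRB staining (560 nm) flags cytotoxicity.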

Measured: AC50

Tumor necrosis factor (Homo sapiens), sequence (P01375 whole entry, looked up): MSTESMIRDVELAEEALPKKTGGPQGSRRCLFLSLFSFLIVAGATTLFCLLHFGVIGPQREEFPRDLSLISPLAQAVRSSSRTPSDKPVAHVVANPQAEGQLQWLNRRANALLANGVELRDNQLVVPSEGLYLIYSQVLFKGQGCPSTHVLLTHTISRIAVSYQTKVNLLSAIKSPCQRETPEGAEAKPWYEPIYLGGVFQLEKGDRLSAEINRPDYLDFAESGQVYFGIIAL
E-selectin (Homo sapiens), sequence (P16581 whole entry, looked up): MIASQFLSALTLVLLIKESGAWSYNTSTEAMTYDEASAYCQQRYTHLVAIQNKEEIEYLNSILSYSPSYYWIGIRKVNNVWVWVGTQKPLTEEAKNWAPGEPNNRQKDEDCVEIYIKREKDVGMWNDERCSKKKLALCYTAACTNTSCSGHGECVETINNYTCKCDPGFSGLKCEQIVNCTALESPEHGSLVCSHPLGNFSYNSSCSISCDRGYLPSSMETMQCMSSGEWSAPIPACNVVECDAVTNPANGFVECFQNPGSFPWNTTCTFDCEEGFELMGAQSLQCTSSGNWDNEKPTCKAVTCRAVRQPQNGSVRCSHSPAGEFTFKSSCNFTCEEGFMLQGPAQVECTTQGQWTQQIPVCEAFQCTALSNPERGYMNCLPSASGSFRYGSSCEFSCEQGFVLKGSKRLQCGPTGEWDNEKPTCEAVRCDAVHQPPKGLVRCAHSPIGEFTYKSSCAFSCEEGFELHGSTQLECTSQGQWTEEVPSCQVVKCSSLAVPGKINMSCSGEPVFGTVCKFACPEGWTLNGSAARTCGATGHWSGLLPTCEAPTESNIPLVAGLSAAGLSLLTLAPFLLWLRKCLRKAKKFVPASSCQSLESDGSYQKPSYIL

CCN(Cc1cccnc1)C(=O)c1cccc(Cl)c1[C@]1(C)C(=O)N(Cc2ccc(OC)cc2OC)c2ccc(Cl)cc21
active: [1] 6.54 µM | [2] 12.5 µM | [4] 5.26 µM | CD38, CD38 (gene 952) 8.35 µM | CD69, CD69 (gene 969) 7.2 µM | [5] 5.36 µM | [6] 7.27 µM
inactive: [3] | [7]

CC[C@H](NC(=O)c1cc(F)ccc1NS(=O)(=O)c1cccc2cccnc12)c1ccccc1
active: CD69, CD69 (gene 969) 10.5 µM | [5] 5.84 µM | [6] 4 µM
inactive: [1] | [2] | [3] | [4] | CD38, CD38 (gene 952) | [7]

CCCCOC(=O)CC(CC(=O)OCCCC)(OC(C)=O)C(=O)OCCCC
inactive: [1] | [2] | [3] | [4] | CD38, CD38 (gene 952) | CD69, CD69 (gene 969) | [5] | [6] | [7]

O=C(O)c1ccccc1-n1cc(C(=O)O)c(=O)c2cc(Nc3c(F)cc(F)cc3Cl)c(Cl)cc21
inactive: [1] | [2] | [3] | [4] | CD38, CD38 (gene 952) | CD69, CD69 (gene 969) | [5] | [6] | [7]

Oc1ccccc1
inactive: [1] | [2] | [3] | [4] | CD38, CD38 (gene 952) | CD69, CD69 (gene 969) | [5] | [6] | [7]

C[C@]12CC[C@@H]3c4ccc(O)cc4CC[C@H]3[C@@H]1CC[C@H]2O
inactive: [2] | [3] | CD38, CD38 (gene 952) | CD40, CD40 (gene 958) | CD69, CD69 (gene 969) | [6] | [7]
active: [1] 8.61 µM | [5] 15.4 µM

O=CCCCC=O
inactive: [2] | CD38, CD38 (gene 952) | CD69, CD69 (gene 969) | [5] | [7]
active: [1] 37.3 µM | [3] 32.7 µM | [4] 33 µM | [6] 30.3 µM

CN1C(=O)N(c2ccccc2Br)Cc2cnc(Nc3ccc4c(c3)OCC(CO)O4)nc21 (centres undefined)
active: [1] 9.88 µM | [2] 3.52 µM | [3] 3.14 µM | [4] 7.92 µM | CD38, CD38 (gene 952) 2.36 µM | CD69, CD69 (gene 969) 2.08 µM | [5] 1.9 µM | [6] 1.37 µM | [7] 2.89 µM

CC(=O)N1CCN(c2ccc(OC[C@H]3CO[C@](Cn4ccnc4)(c4ccc(Cl)cc4Cl)O3)cc2)CC1
active: [2] 33 µM | [3] 36.7 µM | [4] 28.1 µM | CD38, CD38 (gene 952) 27.4 µM | CD40, CD40 (gene 958) 24.1 µM | CD69, CD69 (gene 969) 25.4 µM | [5] 30.1 µM | [6] 32.4 µM | [7] 37.7 µM

CCCCCCCC[Si](OCC)(OCC)OCC
inactive: [1] | [2] | [3] | [5] | [7]
active: [4] 30.1 µM | CD38, CD38 (gene 952) 20 µM | CD69, CD69 (gene 969) 25.4 µM | [6] 20.7 µM

CCCCCc1ccc(N)cc1
active: [4] 20 µM
inactive: [1] | [2] | [3] | CD38, CD38 (gene 952) | CD69, CD69 (gene 969) | [5] | [6] | [7]

O=C(Nc1ccc(Cl)cc1)Nc1ccc(Cl)c(Cl)c1
active: [1] 11.8 µM | [2] 2.26 µM | [3] 3.23 µM | [4] 3.92 µM | CD38, CD38 (gene 952) 2.11 µM | CD69, CD69 (gene 969) 1.91 µM | [5] 3.32 µM | [6] 2.6 µM | [7] 2.11 µM

CCN(Cc1cccc(S(=O)(=O)O)c1)c1ccc(C(=C2C=CC(=[N+](CC)Cc3cccc(S(=O)(=O)O)c3)C=C2)c2ccccc2S(=O)(=O)[O-])cc1
inactive: [1] | [2] | [3] | [4] | CD38, CD38 (gene 952) | CD69, CD69 (gene 969) | [5] | [6] | [7]

CC(C)(c1cc(Br)c(O)c(Br)c1)c1cc(Br)c(O)c(Br)c1
active: [1] 23.5 µM | [2] 30.1 µM | [3] 19.1 µM | [4] 26.7 µM | CD38, CD38 (gene 952) 27.9 µM | CD69, CD69 (gene 969) 28.4 µM | [5] 29 µM | [6] 22.1 µM | [7] 36.1 µM

Cc1cn([C@H]2C[C@H](N=[N+]=[N-])[C@@H](CO)O2)c(=O)[nH]c1=O
inactive: [1] | [2] | [3] | [4] | CD38, CD38 (gene 952) | CD69, CD69 (gene 969) | [5] | [6] | [7]

CC(O)CC(C)(C)O (centres undefined)
inactive: [1] | [2] | [3] | [4] | CD38, CD38 (gene 952) | CD69, CD69 (gene 969) | [5] | [6] | [7]

CN(C)c1ccc(C(=C2C=CC(=[N+](C)C)C=C2)c2ccc(N(C)C)cc2)cc1
active: [1] 0.476 µM | [2] 0.662 µM | [3] 1.46 µM | [4] 2.51 µM | CD38, CD38 (gene 952) 1.01 µM | CD69, CD69 (gene 969) 0.582 µM | [5] 0.325 µM | [6] 0.223 µM | [7] 1.61 µM

CC(C)(O)c1ccc(CNC(=O)c2cccnc2Oc2ccc3nonc3c2)cc1
inactive: [1] | [2] | [4] | CD38, CD38 (gene 952) | CD69, CD69 (gene 969) | [5] | [7]
active: [3] 1.49 µM | [6] 1.4 µM

O=C=NCCCCCCN=C=O
inactive: [1] | [2] | [3] | [4] | CD38, CD38 (gene 952) | CD69, CD69 (gene 969) | [5] | [6] | [7]

NC(=O)c1nc(-c2cccc(-c3cc(F)ccc3OCC(F)(F)C(F)(F)F)c2)n[nH]1
active: [1] 29.4 µM | [2] 33.4 µM | [3] 37.4 µM | [4] 35.3 µM | CD38, CD38 (gene 952) 29.5 µM | CD69, CD69 (gene 969) 26.2 µM | [5] 29 µM | [6] 19.3 µM | [7] 40.3 µM

CC1=CC(=O)/C(=C(/C)O)C(=O)O1
inactive: [1] | [2] | [3] | [4] | CD38, CD38 (gene 952) | CD69, CD69 (gene 969) | [5] | [6] | [7]
